Measured values taken from publication PMC7862700, “An all-to-all approach to the identification of sequence-specific readers for epigenetic DNA modifications on cytosine”.

Tests used:
Assay in all cases: DAPPL (digital affinity profiling via proximity ligation, sequencing); 10 mM Tris-HCl pH 7.5, 50 mM NaCl, 1 mM DTT, 4% glycerol, room temperature, 30 min; GST-TFs on glutathione beads, 16-mer random dsDNA library, 0.1% formaldehyde crosslink after washing; high values mean tight binding
FLI1 = target: T1, FLI1 (Homo sapiens, UniProt Q01543 1-452); conditions: protein: recombinant; tags: N-terminal GST; dsDNA, one strand shown
T1 sequence: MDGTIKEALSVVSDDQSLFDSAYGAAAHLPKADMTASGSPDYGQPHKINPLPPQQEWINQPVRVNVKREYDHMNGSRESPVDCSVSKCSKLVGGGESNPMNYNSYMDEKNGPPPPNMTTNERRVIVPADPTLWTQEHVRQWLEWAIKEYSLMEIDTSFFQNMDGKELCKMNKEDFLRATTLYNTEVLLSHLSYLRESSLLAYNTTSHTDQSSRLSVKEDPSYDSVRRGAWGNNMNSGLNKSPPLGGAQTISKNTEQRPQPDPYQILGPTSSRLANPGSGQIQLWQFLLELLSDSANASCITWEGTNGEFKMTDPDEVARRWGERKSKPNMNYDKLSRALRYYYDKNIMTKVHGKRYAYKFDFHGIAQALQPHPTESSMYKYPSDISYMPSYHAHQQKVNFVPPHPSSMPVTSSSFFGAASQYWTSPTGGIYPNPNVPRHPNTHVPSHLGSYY
Outline: (§1)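 Each value of binding signal is a hexamer's read frequency for a factor divided by the same hexamer's frequency in the tag-only sample. Barcoded, bead-captured GST fusions of human transcription factors made in yeast were pooled with that sample and incubated with 200 nmole of a random double-stranded 16-mer DNA library in Tris/NaCl/DTT/glycerol buffer at room temperature for 30 min. Washing, 0.1% formaldehyde crosslinking, proximity ligation, PCR and Illumina NextSeq500 sequencing followed.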

ELK1 = target: T2, ELK1 (Homo sapiens, UniProt P19419 1-428); conditions: protein: recombinant; tags: N-terminal GST; dsDNA, one strand shown
T2 sequence: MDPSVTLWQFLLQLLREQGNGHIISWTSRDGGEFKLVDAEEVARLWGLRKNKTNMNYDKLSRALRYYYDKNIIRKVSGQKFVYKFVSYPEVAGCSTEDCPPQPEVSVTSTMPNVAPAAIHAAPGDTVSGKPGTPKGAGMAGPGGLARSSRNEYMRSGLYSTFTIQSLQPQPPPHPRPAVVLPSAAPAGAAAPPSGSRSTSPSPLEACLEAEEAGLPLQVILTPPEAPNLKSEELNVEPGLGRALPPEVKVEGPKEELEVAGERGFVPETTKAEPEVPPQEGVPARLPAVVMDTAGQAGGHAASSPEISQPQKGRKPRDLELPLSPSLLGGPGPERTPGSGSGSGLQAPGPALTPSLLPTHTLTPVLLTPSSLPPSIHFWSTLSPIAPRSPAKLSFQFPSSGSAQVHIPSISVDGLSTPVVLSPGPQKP
Outline: as §1

GABPA = target: T3, GABPA (Homo sapiens, UniProt Q06546 1-454); conditions: protein: recombinant; tags: N-terminal GST; dsDNA, one strand shown
T3 sequence: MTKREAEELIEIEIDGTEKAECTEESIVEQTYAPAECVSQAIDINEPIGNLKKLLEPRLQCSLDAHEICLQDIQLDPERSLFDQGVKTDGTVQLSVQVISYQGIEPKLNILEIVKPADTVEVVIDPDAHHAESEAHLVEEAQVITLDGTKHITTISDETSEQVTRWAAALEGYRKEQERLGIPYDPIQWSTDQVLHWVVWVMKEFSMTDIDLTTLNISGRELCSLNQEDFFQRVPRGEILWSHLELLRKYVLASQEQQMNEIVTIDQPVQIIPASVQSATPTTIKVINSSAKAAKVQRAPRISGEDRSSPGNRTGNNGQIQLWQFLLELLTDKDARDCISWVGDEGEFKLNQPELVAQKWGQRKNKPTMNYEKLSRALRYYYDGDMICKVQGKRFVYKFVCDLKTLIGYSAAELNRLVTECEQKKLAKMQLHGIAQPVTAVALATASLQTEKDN
Outline: as §1

ERG = target: T4, ERG (Homo sapiens, UniProt P11308 1-479); conditions: protein: recombinant; tags: N-terminal GST; dsDNA, one strand shown
T4 sequence: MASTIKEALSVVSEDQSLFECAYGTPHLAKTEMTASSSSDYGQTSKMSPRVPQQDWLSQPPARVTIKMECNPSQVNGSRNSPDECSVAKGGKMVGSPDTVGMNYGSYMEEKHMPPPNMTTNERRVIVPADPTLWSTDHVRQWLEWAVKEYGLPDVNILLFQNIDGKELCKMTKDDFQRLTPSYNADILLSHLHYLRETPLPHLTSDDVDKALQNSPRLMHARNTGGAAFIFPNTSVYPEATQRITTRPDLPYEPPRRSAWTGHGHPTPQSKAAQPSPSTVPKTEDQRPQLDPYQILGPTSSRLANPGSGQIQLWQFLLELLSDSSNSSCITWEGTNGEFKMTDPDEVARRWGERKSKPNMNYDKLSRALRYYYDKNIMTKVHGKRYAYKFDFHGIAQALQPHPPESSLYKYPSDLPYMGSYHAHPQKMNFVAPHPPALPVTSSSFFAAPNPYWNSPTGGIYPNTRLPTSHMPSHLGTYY
Outline: as §1

ELF1 = ELF1 (Homo sapiens, UniProt P32519 1-619); conditions: protein: recombinant; tags: N-terminal GST; dsDNA, one strand shown
ELF1, sequence (P32519 whole entry): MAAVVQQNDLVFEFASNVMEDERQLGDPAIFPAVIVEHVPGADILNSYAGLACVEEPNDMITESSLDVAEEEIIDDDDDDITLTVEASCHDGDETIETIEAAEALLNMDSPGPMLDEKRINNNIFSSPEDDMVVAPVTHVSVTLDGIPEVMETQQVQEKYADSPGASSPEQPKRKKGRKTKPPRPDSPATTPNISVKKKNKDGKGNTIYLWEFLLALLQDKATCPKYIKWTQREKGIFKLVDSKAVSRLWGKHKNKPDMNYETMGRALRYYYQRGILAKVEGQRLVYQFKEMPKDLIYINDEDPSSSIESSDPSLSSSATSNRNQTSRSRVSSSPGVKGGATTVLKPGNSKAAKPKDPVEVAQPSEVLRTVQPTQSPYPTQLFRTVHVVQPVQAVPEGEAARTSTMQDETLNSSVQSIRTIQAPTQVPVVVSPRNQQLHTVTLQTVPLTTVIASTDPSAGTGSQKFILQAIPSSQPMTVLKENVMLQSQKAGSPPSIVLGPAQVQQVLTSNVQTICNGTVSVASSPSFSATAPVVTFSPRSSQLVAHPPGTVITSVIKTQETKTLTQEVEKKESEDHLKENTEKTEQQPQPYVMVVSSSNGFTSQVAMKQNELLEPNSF
Outline: as §1

EHF = target: T5, EHF (Homo sapiens, UniProt Q9NZC4 1-300); conditions: protein: recombinant; tags: N-terminal GST; dsDNA, one strand shown
T5 sequence: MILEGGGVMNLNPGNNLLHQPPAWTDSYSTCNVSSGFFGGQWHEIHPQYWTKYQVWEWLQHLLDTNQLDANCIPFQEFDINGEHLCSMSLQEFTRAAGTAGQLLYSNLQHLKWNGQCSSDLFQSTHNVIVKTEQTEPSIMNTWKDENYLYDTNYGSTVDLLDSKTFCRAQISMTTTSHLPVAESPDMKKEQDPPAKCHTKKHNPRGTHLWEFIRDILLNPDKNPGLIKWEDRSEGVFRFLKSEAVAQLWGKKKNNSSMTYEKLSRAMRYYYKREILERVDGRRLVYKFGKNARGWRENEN
Outline: as §1

SPI1 = SPI1 (Homo sapiens, UniProt P17947 1-270); conditions: protein: recombinant; tags: N-terminal GST; dsDNA, one strand shown
Outline: as §1

SPIB = SPIB (Homo sapiens, UniProt Q01892 1-262); conditions: protein: recombinant; tags: N-terminal GST; dsDNA, one strand shown
SPIB, sequence (Q01892 whole entry): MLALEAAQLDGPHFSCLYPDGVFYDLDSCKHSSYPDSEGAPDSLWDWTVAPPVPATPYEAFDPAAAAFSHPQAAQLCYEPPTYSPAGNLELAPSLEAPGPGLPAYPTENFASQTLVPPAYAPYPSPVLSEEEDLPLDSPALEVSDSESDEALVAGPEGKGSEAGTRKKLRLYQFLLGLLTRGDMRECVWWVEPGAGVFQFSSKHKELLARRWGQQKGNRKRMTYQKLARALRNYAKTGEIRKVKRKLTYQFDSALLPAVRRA
Outline: as §1

ELK3 = target: T6, ELK3 (Homo sapiens, UniProt P41970 1-407); conditions: protein: recombinant; tags: N-terminal GST; dsDNA, one strand shown
T6 sequence: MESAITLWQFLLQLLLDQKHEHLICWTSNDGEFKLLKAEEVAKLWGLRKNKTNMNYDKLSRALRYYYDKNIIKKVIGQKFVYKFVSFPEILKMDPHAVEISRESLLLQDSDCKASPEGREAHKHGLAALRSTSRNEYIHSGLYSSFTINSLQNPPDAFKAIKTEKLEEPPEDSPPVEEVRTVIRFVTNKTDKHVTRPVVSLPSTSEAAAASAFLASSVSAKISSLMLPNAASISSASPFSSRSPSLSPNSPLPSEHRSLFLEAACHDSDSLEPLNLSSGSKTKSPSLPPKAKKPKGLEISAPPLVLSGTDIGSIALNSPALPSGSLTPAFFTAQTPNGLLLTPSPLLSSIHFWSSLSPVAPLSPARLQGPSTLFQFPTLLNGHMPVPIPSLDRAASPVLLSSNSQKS
Outline: as §1

FEV = target: T7, FEV (Homo sapiens, UniProt Q99581 1-238); conditions: protein: recombinant; tags: N-terminal GST; dsDNA, one strand shown
T7 sequence: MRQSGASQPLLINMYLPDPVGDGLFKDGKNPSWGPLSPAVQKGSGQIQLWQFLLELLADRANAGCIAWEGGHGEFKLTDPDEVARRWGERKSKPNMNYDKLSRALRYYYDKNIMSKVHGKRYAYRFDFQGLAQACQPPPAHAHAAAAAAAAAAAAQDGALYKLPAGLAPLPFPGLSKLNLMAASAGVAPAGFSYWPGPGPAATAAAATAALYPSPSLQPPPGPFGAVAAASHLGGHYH
Outline: as §1

ETV5 = ETV5 (Homo sapiens, UniProt P41161 1-510); conditions: protein: recombinant; tags: N-terminal GST; dsDNA, one strand shown
ETV5, sequence (P41161 whole entry): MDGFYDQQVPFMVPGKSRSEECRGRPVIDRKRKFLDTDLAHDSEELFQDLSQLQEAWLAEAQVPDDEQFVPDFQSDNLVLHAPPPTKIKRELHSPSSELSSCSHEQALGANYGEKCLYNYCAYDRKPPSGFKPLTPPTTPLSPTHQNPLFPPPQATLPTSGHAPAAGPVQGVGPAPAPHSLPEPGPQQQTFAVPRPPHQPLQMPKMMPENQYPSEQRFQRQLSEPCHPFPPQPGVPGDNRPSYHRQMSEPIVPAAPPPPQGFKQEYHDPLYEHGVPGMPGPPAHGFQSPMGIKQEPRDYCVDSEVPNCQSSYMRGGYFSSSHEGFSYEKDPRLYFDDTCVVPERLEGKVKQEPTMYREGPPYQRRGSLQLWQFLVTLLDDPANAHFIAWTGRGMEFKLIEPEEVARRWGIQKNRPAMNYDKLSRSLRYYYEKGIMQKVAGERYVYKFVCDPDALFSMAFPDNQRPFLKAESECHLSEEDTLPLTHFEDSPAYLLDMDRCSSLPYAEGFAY
Outline: as §1

HSF1 = HSF1 (Homo sapiens, UniProt Q00613 1-529); conditions: protein: recombinant; tags: N-terminal GST; chain copies: 3; dsDNA, one strand shown
HSF1, sequence (Q00613 whole entry): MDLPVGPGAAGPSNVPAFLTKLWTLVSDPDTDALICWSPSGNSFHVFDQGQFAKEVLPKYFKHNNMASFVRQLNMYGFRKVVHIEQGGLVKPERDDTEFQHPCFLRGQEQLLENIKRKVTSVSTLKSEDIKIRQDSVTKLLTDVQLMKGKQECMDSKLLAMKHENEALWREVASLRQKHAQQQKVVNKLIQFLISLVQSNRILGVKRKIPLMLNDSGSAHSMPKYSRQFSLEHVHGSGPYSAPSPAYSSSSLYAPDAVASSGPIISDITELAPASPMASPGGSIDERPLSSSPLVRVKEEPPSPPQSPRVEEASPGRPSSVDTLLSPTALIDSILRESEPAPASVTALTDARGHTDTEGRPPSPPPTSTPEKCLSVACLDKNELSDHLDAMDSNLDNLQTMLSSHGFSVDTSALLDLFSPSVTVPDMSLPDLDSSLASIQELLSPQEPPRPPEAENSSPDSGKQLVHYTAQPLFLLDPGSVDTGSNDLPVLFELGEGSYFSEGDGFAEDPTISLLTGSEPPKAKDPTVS
Outline: as §1

SPIC = target: T8, SPIC (Homo sapiens, UniProt Q8N5J4 1-248); conditions: protein: recombinant; tags: N-terminal GST; dsDNA, one strand shown
T8 sequence: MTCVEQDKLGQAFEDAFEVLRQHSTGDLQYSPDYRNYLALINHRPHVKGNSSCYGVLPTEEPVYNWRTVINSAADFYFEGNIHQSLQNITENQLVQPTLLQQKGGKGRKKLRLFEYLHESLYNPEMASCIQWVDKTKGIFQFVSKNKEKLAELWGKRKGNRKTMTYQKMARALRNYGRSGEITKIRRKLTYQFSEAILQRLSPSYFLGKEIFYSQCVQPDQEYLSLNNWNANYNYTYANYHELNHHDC
Outline: as §1

ELF4 = ELF4 (Homo sapiens, UniProt Q99607 1-663); conditions: protein: recombinant; tags: N-terminal GST; dsDNA, one strand shown
ELF4, sequence (Q99607 whole entry): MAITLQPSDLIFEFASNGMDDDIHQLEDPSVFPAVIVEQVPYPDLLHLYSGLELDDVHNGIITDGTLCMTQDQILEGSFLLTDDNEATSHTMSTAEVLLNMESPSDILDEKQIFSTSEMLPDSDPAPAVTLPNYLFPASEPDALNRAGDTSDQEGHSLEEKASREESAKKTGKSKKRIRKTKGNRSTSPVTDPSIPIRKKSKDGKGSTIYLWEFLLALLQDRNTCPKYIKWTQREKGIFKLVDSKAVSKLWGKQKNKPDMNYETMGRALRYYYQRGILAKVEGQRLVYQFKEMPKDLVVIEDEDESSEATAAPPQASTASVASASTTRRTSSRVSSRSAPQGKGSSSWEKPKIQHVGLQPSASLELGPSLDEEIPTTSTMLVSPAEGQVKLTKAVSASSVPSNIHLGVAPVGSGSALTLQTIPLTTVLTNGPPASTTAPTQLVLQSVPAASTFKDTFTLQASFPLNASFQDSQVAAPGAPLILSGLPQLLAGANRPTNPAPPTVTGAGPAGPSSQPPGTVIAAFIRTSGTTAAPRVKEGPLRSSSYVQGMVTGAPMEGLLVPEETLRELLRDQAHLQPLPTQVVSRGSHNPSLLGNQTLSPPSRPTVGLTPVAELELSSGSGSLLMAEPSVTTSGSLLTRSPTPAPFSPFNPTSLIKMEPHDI
Outline: as §1

ELK4 = target: T9, ELK4 (Homo sapiens, UniProt P28324-2 1-405); conditions: protein: recombinant; tags: N-terminal GST; dsDNA, one strand shown
T9 sequence: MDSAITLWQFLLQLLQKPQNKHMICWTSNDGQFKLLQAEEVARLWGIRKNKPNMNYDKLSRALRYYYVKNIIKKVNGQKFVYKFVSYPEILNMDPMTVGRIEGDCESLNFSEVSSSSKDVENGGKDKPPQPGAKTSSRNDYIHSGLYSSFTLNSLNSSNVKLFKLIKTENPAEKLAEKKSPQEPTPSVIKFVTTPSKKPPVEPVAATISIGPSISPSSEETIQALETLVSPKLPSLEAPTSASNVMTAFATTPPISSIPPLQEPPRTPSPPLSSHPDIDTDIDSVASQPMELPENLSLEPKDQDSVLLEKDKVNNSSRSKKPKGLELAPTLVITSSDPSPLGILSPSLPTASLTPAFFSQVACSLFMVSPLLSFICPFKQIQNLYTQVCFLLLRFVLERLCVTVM
Outline: as §1

ETV2 = target: T10, ETV2 (Homo sapiens, UniProt O00321 1-342); conditions: protein: recombinant; tags: N-terminal GST; dsDNA, one strand shown
T10 sequence: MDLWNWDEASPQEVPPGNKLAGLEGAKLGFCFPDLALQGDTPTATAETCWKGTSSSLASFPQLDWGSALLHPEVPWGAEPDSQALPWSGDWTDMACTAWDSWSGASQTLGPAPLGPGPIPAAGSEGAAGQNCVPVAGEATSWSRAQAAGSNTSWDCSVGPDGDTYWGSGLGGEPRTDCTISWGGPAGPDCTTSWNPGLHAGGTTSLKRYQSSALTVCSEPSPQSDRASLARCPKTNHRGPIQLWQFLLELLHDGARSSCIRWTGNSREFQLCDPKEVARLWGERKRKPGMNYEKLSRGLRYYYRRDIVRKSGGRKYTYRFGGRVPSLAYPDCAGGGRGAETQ
Outline: as §1

ELF3 = target: T11, ELF3 (Homo sapiens, UniProt P78545 1-371); conditions: protein: recombinant; tags: N-terminal GST; dsDNA, one strand shown
T11 sequence: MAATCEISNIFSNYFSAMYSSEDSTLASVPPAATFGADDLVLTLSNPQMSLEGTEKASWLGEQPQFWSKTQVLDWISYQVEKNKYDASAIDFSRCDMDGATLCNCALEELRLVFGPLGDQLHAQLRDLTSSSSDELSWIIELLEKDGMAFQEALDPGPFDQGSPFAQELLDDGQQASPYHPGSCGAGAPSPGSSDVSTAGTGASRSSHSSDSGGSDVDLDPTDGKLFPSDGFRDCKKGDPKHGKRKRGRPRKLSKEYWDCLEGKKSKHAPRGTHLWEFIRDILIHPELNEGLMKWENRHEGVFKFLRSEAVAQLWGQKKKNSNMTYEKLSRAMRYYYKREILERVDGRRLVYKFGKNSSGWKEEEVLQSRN
Outline: as §1

CRX = CRX (Homo sapiens, UniProt O43186 1-299); conditions: protein: recombinant; tags: N-terminal GST; dsDNA, one strand shown
CRX, sequence (O43186 whole entry): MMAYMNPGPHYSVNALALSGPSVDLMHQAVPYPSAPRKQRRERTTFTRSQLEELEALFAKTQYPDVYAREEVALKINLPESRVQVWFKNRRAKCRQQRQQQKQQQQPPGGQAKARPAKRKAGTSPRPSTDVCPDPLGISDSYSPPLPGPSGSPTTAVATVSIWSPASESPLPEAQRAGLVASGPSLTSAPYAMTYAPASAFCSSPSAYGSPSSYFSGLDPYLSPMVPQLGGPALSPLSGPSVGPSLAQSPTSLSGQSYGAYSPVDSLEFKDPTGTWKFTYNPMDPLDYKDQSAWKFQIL
Outline: as §1

GTTAAG
binding signal (FLI1): 1.04 fold enrichment (6-mer frequency, TF over GST control) | binding signal (ELK1): 1.12 fold enrichment (6-mer frequency, TF over GST control) | binding signal (GABPA): 1.07 fold enrichment (6-mer frequency, TF over GST control) | binding signal (ERG): 1.05 fold enrichment (6-mer frequency, TF over GST control) | binding signal (ELF1): 1.04 fold enrichment (6-mer frequency, TF over GST control) | binding signal (EHF): 1.01 fold enrichment (6-mer frequency, TF over GST control) | binding signal (SPI1): 1.01 fold enrichment (6-mer frequency, TF over GST control) | binding signal (SPIB): 1.02 fold enrichment (6-mer frequency, TF over GST control) | binding signal (ELK3): 1.05 fold enrichment (6-mer frequency, TF over GST control) | binding signal (FEV): 1.02 fold enrichment (6-mer frequency, TF over GST control) | binding signal (ETV5): 1.03 fold enrichment (6-mer frequency, TF over GST control) | binding signal (HSF1): 1.3 fold enrichment (6-mer frequency, TF over GST control) | binding signal (SPIC): 1.06 fold enrichment (6-mer frequency, TF over GST control) | binding signal (ELF4): 1.1 fold enrichment (6-mer frequency, TF over GST control) | binding signal (ELK4): 1.06 fold enrichment (6-mer frequency, TF over GST control) | binding signal (ETV2): 1.1 fold enrichment (6-mer frequency, TF over GST control) | binding signal (ELF3): 1.06 fold enrichment (6-mer frequency, TF over GST control) | binding signal (CRX): 1.87 fold enrichment (6-mer frequency, TF over GST control)
